Source: PubChem BioAssay (National Center for Advancing Translational Sciences (NCATS))
A selection: hits, their analogues and other compounds. The true share with any hit is near 9.4%.
AMA1-RON2 inh = qHTS for Inhibitors of AMA1-RON; Towards Development of Antimalarial Drug Lead: Primary Screen. Plasmodium falciparum AMA1 (3D7) - RON2 peptide interaction. AlphaScreen AMA1-biotinylated RON2 peptide binding. Potency, µM (series often up to 58.2 µM), inactives show at the highest dose activity change, negative = inhibition, usual class: inhibitors. 360,000 compounds, 0.2% hits;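 also: potency is read from the fitted curve at half-maximal effect; 0% = vehicle wells and -100% = peptide control; nearly all actives have a fitted effect of over 45% in size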
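AMA1 (3D7) with his tag at 25 nM final met compounds first, then biotinylated RON2 peptide at 25 nM; detection used donor plus acceptor beads, 10 µg/mL apiece, read by AlphaScreen after 30 min at room temperature.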
SARS PLpro yeast-1 = qHTS of Yeast-based Assay for SARS-CoV PLP | 330,000 compounds, 0.19% hits | S. cerevisiae expressing SARS-CoV PLpro, growth rescue | AID 485353, 2010 | Potency, µM (doses to about 32.9 µM), inactives show top-dose activity, positive = growth rescue, hits mostly activators; calls by dose curve; also: potency is read from the fitted curve at half-maximal effect; 0% is about no effect; nearly all actives have a fitted effect of over 55% in size
Pf growth 48h = Primary qHTS for delayed death inhibitors of the malarial parasite plastid, 48 hour incubation. P. falciparum luciferase growth in erythrocytes, 48 h. Potency, µM (titrated, usually from 28.7 µM), for the others: top-dose activity change, negative = inhibition, usual class: inhibitors. 310,000 compounds, 5.9% hits; also: potency is read from the fitted curve at half-maximal effect; % is scaled to controls: 0 for no effect and ±100 for the full control effect
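Compounds are pin-transferred into medium, infected erythrocytes (2% hematocrit, 0.1% parasitemia final) are added, and plates sit one parasite generation at 37 C in 5% CO2. Detection reagent is then added and luminescence measured.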
Pf growth 96h = Primary qHTS for delayed death inhibitors of the malarial parasite plastid, 96 hour incubation. AID 504834, 2011. 320,000 compounds, 6.9% hits. Potency, µM (series often up to 28.7 µM), for the others: at the top dose activity change, negative = inhibition, most hits filed as inhibitors. P. falciparum luciferase reporter growth, 96 h; also: potency is read from the fitted curve at half-maximal effect; % is scaled to controls: 0 for no effect and ±100 for the full control effect
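P. falciparum expressing integrated firefly luciferase grown in erythrocytes (2% hematocrit, 0.05% parasitemia final) with compounds for 96 hours at 37 C, 5% CO2. Growth inhibition read as loss of luminescence after adding luciferase detection reagent.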
SARS PLpro yeast-2 = qHTS of Yeast-based Assay for SARS-CoV PLP: Hit Validation; shares compounds with SARS PLpro yeast-1; yeast expressing SARS-CoV PLpro, growth phenotype rescue; calls only; 1,000 compounds, 19% hits; AID 652038, 2013; call rule not given here
Active calls of the source: *; i = inactive; ? = inconclusive; · = no result given; + = active, no number; [ ] = remark or other dose. Unless noted, calls follow the shape of the dose curve; as a rule, active = well fitted curve in the direction sought with a large enough effect; inconclusive = small, poorly fitted or top-dose-only effect, or another doubt; inactive = no such curve, though single readings can be large; an effect the other way counts as inactive or inconclusive.

SMILES	AMA1-RON2 inh	SARS PLpro yeast-1	Pf growth 48h	Pf growth 96h	SARS PLpro yeast-2
COCCCNC(=O)c1cc(Sc2ccc(F)cc2)nc2ccccc12	-19%	13%	11%	?	·
NOCC(=O)O	2%	?	11%	8%	i
O=C(CN1CCCCCC1)N1c2ccccc2Sc2ccccc21	-5%	0%	?	?	·
CCOC(=O)C1=C(CNCc2ccc(C)cc2)NC(=O)NC1c1cc(C)ccc1C (stereo unspecified)	9%	?	·	3.3µM*	i
NC(=S)NN=C1C2CC3CC(C2)CC1C3	22%	?	?	?	i
NC(=S)N/N=C/c1cccc(/C=N/NC(N)=S)c1	66%	0%	63%	0%	·
CCc1cccc(NS(=O)(=O)c2ccc3c(c2)NC(=O)C(C)S3)c1 (stereo unspecified)	0%	4%	18%	24%	·
Cc1ccc(C)c(Nc2nc(N)c3ccccc3n2)c1	-13%	-3%	46%[5.75 µM]	88%	·
CCCCNC(=S)NC(=O)c1ccccc1Br	13%	11µM*	8%	-29%	+
CCN1C(=O)C(CC(=O)Nc2ccc(OC)cc2)N(CCc2ccccc2)C1=S (stereo unspecified)	-12%	-9%	?	?	·
Cc1ccc(-n2c(C)cc(/C=N/NC(N)=S)c2C)cc1	9%	11µM*	?	126%	+
NC(N)=NC1=NC(=O)/C(=C/c2ccccc2-n2cccn2)S1	42%	·	12%	-10%	i
CC(=O)NCCc1cc2ccc(C)cc2[nH]c1=O	7%	?	19%	·	i
Cc1cccc2sc(NNC(=O)c3ccc(S(=O)(=O)N4CC(C)CC(C)C4)cc3)nc12 (stereo unspecified)	40%	4µM*	?	2.9µM*	+
CCCN1CCN(C(=O)c2noc3c2COc2ccc(C)cc2-3)CC1	-2%	?	50%	168%	i
Cc1cccc(C)c1NC(=O)CC1SC2=NCCN2C1=O (stereo unspecified)	4%	?	-22%	·	i
COc1ccc(OC)c(C(=O)c2ccc(C(=O)c3cc(OC)ccc3OC)cc2)c1	-1%	-6%	3%	·	·
CCOc1ccc(-c2c(C(=O)N/N=C/c3ccc(C)cc3)nnn2-c2nonc2N)cc1	1%	1%	?	-11%	·
Nc1ccn(C2CCCO2)c(=O)n1 (stereo unspecified)	3%	·	·	·	·
CC(OC(=O)c1cccc(-n2cnnn2)c1)C(=O)c1ccccc1 (stereo unspecified)	14%	?	16%	28%	i
Cc1c(OC(C)C(=O)O)ccc2c(-c3ccccc3)cc(=O)oc12 (stereo unspecified)	-1%	0%	-29%	14%	·
CC(C)(C)c1nc(SCC(=O)N2CC(=O)Nc3ccccc32)c2ccccc2n1	-3%	0%	-19%	5%	·
O=P(N1CCCCC1)(N1CCCCC1)C(Cl)(Cl)Cl	4%	?	-12%	·	i
CCOC(=O)c1c(C)[nH]c(C(=O)C(Cc2ccccc2)N(C)C)c1C (stereo unspecified)	-17%	4%	?	·	·
CCN(CC)S(=O)(=O)c1cccc(NC(=O)/C=C/c2cccc([N+](=O)[O-])c2)c1	-11%[11.6 µM]	20µM*	21%	-15%	?
SMILES	AMA1-RON2 inh	SARS PLpro yeast-1	Pf growth 48h	Pf growth 96h	SARS PLpro yeast-2
O=S(=O)(c1ccc2ccccc2c1)N(CC(O)CN1CCOCC1)c1ccccc1 (stereo unspecified)	-10%	?	-31%	30%	i
O=C(CCNS(=O)(=O)c1cccs1)Nc1ccccc1F	-4%	?	7%	?	i
NCCc1ccc(S(N)(=O)=O)cc1	0%	3%	17%	5%	·
O=C(Nc1nc2ccccc2s1)c1cccc(S(=O)(=O)N2CCc3ccccc32)c1	54%	-1%	?	?	·
CCOC(=O)/C=C1\CN(C(C)c2ccccc2)S(=O)(=O)c2ccccc21 (stereo unspecified)	-4%	-2%	-3%	-26%	·
CC(=O)c1c(C)[nH]c(C(=O)Nc2ccc(Cl)cc2F)c1C	-10%	-2%	63%	20%	·
CCC1CCCCN1S(=O)(=O)c1ccc(C(=O)Nc2nnc(-c3cccs3)o2)cc1 (stereo unspecified)	117%	11µM*	10µM*	42%	+
CCCc1cc(C(=O)Nc2nccs2)cs1	7%	-24%	0%	·	·
Clc1nc2sccn2c1/C=N/n1cnc2ccccc21	2%	?	·	-13%	i
CCc1ccc(NC(=O)c2ccc(OC)c([N+](=O)[O-])c2)cc1	10%	?	24%	?	i
Cc1nc(-c2ccc(S(=O)(=O)Nc3cccc(Cl)c3)cc2)co1	-2%	·	38%	?	·
COC(=O)Sc1nc(N2CCOCC2)c2c(c1C#N)CC(C)(C)OC2	-14%	10µM*	33%	?	+
CCN1C(=O)/C(=C/c2nc3ccccc3c(=O)n2-c2ccc(C)cc2)c2ccccc21	-22%	4%	?	?	·
Cc1ccc(C(C(=O)NCc2ccccc2)N(Cc2cccs2)C(=O)c2ccc3c(c2)OCCO3)cc1 (stereo unspecified)	-6%	?	?	?	i
COc1ccc(OC)c(CN2CCN(C(=O)CCNC(=O)c3ccc(Br)cc3)CC2)c1	-28%	1%	-6%	0%	·
CC(C)NC(=S)N/N=C/c1ccc2c(c1)OCCO2	14%	16µM*	16%	21%	+
CC1CSc2ccccc2NC1=S (stereo unspecified)	12%	10µM*	-7%	-29%	+
CCSc1nc2sc3c(c2c(=O)n1-c1ccc(OC)cc1)CCN(C)C3	-7%	0%	?	?	·
COc1ccccc1N(Cc1ccccc1)S(=O)(=O)c1cccc(C(=O)O)c1	16%	8%	-3%	-21%	·
CN(C)CCCN(C(=O)c1ccc(C(=O)c2ccccc2)cc1)c1nc2c(F)cccc2s1	0%	-2%	?	-8%	·
CC(C)c1ccc2oc(=O)cc(CN3CCOCC3)c2c1	12%	-2%	9%	2%	·
C[C@@H]1C[C@H]2[C@@H]3CCC4=CC(=O)C=C[C@]4(C)[C@@]3(F)[C@@H](O)C[C@]2(C)[C@H]1C(=O)CO	-2%	10µM*	?	9.3µM*	i
COc1ccc(-c2cc(=NCCC(=O)O)c3cc(C)ccc3o2)cc1	0%	1%	i	?	·
CCOC(=O)c1cc2c(=O)n3ccccc3nc2n(CC2CCCO2)c1=NC(C)=O (stereo unspecified)	-6%	-10%	·	77%	·
NC(=S)N/N=C/C=C/c1ccccc1	23%[2.32 µM]	1.6µM*	?	?	+
CCOC(=O)c1[nH]c2ccc(Cl)cc2c1NC(=O)c1nonc1C	9%	?	-2%	74%	+
CCOC(=O)c1oc2ccccc2c1CN1CCN(C(=O)c2ccccc2)CC1	1%	3.5µM*	-8%	?	i
Brc1ccc2c(c1)OCCOCCOc1cc(Br)ccc1OCCOCCOCCO2	4%	-37%	?	?	·
